In PubChem BioAssay (NCATS):
Results filed as inconclusive are left out. Active and inactive are the calls of the source. Unless noted, calls come from the whole dose curve.

Legend:
[1] = qHTS for Inhibitors of the Functional Ribonucleoprotein Complex (vRNP) of Lassa (LASV) Arenavirus: LASV Primary Screen - GLuc reporter signal (AID 1347082; calls by dose curve; tested in HEK293 reporter line; note: nearly all actives have a fitted effect of over 60% in size)
[2] = qHTS for Inhibitors of the Functional Ribonucleoprotein Complex (vRNP) of Lassa (LASV) Arenavirus: Viability assay - alamar blue signal for LASV Primary Screen (AID 1347083; calls by dose curve; tested in HEK293 reporter line; note: nearly all actives have a fitted effect of over 80% in size)
[3] = qHTS for Inhibitors of the Functional Ribonucleoprotein Complex (vRNP) of Lymphocytic Choriomeningitis Arenaviruses (LCMV): Viability assay - alamar blue signal for LCMV Primary Screen (AID 1347085; calls by dose curve; tested in HEK293 reporter line; note: nearly all actives have a fitted effect of over 80% in size)
[4] = target: Nucleoprotein (Lymphocytic choriomeningitis virus (strain Armstrong)) (UniProt P09992); assay: qHTS for Inhibitors of the Functional Ribonucleoprotein Complex (vRNP) of Lymphocytic Choriomeningitis Arenaviruses (LCMV): LCMV Primary Screen - GLuc reporter signal (AID 1347086); note: nearly all actives have a fitted effect of over 70% in size
Sequence of Nucleoprotein (Lymphocytic choriomeningitis virus (strain Armstrong)) (P09992 whole entry, looked up): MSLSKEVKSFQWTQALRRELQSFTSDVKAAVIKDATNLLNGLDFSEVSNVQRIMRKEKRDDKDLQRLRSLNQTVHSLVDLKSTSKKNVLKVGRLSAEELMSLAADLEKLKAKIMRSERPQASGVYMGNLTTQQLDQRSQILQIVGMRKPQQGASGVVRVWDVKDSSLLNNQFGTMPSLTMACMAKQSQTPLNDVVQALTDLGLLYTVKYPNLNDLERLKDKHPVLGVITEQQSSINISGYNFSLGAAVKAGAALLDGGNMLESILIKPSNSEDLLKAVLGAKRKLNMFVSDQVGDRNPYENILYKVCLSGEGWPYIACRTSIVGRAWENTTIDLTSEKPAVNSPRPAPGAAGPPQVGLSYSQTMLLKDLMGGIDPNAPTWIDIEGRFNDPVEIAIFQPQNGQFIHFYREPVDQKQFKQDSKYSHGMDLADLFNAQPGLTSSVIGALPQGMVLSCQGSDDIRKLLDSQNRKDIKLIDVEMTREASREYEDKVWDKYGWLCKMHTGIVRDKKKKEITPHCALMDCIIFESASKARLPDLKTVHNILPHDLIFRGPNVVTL

Measured: Potency
Potency is the fitted concentration of half-maximal effect.

COC(=O)c1cc(O)c(O)c(O)c1
inactive: all assays above

CCCCCCCCCCCCC(=O)CCCCC(=O)O
inactive: all assays above

C[C@]12CC[C@H](O)CC1=CCC1C2CC[C@@]2(C)C1C[C@@H](O)[C@@H]2O (stereo not given in full)
inactive: all assays above

CC(C)=CCCC(C)CC(=O)O (stereo not given)
inactive: all assays above

C[C@@H]1O[C@@H](O[C@H]2[C@H](O)[C@@H](O)[C@H](Oc3c(-c4ccc(O)cc4)oc4cc(O)cc(O)c4c3=O)O[C@@H]2CO)[C@H](O)[C@H](O)[C@H]1O
inactive: all assays above

O=CC(O)C1OC(=O)C(O)C1O (stereo not given)
inactive: all assays above

NCc1ccccc1
inactive: all assays above

CC(=O)c1ccccc1O
inactive: all assays above

C[C@@H]1[C@H]2[C@@H](O[C@@H]3O[C@H](CO)[C@@H](O)[C@H](O)[C@H]3O)OC=C(C(=O)O)[C@H]2C[C@@H]1O
inactive: all assays above

O=C1O/C(=C\c2ccc(O)cc2)C(O)=C1c1ccc(O)cc1
inactive: all assays above

O=C(/C=C/c1ccccc1)NCCc1cnc[nH]1
inactive: all assays above

C[C@@H]1C[C@H]2[C@@H]3C[C@H](F)C4=CC(=O)C=C[C@@]4(C)[C@]3(F)[C@H](O)C[C@]2(C)[C@@]1(O)C(=O)CO
inactive: all assays above

CCCC/C=C/C=C\C=O
inactive: all assays above

COc1ccc(-c2oc3ccccc3c(=O)c2O)cc1
inactive: all assays above

Cc1cnccn1
inactive: all assays above

CCCCCc1c2c(cc(O)c1C(=O)O)OC(=O)c1cc(C(=O)CCCC)c(OC)cc1O2
inactive: all assays above

CCCO
inactive: all assays above

CCN1C[C@]2(COC)CC[C@H](O)[C@@]34C5C[C@@H]6[C@@H](OC)C[C@@](O)(C5[C@H]6O)[C@](O)([C@@H](OC)C23)[C@@H]14 (stereo not given in full)
inactive: all assays above

C=C[C@@]1(C)CC(=O)[C@]2(O)[C@@]3(C)[C@@H](O)CCC(C)(C)[C@@H]3[C@H](OC(C)=O)[C@H](O)[C@@]2(C)O1
inactive: all assays above

O=C(O)c1cc(O)c2c(c1)C(=O)c1cccc(O)c1C2=O
inactive: all assays above

O=c1[nH]c(O)c(/C=C2\C=Nc3ccccc32)[nH]1
inactive: all assays above

CCC1CCC(=O)O1 (stereo not given)
inactive: all assays above

CC1=CCC(O)(C(C)C)CC1 (stereo not given)
inactive: all assays above

CCCCCCCOC(C)=O
inactive: all assays above

CCCC1CCCC(=O)O1 (stereo not given)
inactive: all assays above

CC1(C)C[C@H]2C3=CCC4[C@@]5(C)CC[C@H](O)C(C)(C)C5CC[C@@]4(C)[C@]3(C)[C@@H](O)[C@@H](O)[C@@]2(CO)[C@@H](O)[C@@H]1O (stereo not given in full)
inactive: all assays above

COc1cc(/C=C/c2ccc(O)cc2)cc(OC)c1
inactive: all assays above

O=C(OCC1OC(Oc2ccc(O)cc2)C(O)C(O)C1O)c1ccccc1 (stereo not given)
inactive: all assays above

COc1cc2c(c(OC)c1OC)-c1c(cc3c(c1OC)OCO3)CC(C)C(C)C2 (stereo not given)
inactive: all assays above

O=C(O)/C=C/c1ccc2c(c1)OCO2
inactive: all assays above

CCCCCCCCC=O
inactive: all assays above

COc1ccc(COC(C)=O)cc1
inactive: all assays above

CC1=CC2OC3CC4OC(=O)C=CC=CC(C(C)O)OCC(O)C(C)CC(=O)OCC2(CC1O)C4(C)C31CO1 (stereo not given)
inactive: all assays above

COC(=O)c1nccc2c1[nH]c1ccccc12
inactive: all assays above

O=C(/C=C/c1ccccc1)OC/C=C/c1ccccc1
inactive: all assays above

CCCCCOC(=O)CCC
inactive: all assays above

C=C1C(=O)OC2C=C(C)CCC=C(C)CCC12 (stereo not given)
inactive: all assays above

CC(C)(O[C@@H]1O[C@H](CO)[C@@H](O)[C@H](O)[C@H]1O)[C@@H]1CC=C(C(=O)O)CC1
inactive: all assays above

CC1(C)Oc2ccc3ccc(=O)oc3c2[C@@H](O)[C@H]1O
inactive: all assays above

C[C@@H]1C(=O)O[C@@H]2CC34[C@H]5C[C@@H](C(C)(C)C)C36[C@H](OC(=O)[C@@H]6O)OC4(C(=O)O5)[C@@]12O (stereo not given in full)
inactive: all assays above

COc1cc(C(C)=O)cc(OC)c1O
inactive: all assays above

COc1cc(C(=O)OC2C[C@H]3CC[C@@H](C2)N3)ccc1O (stereo not given in full)
inactive: all assays above

CC/C=C\CC/C=C/CO
inactive: all assays above

N#CC(=C1Nc2ccccc2S1)c1ccnc(OCc2ccc(CN3CCOCC3)cc2)n1
active: [1] 7.69 µM | [2] 4.32 µM | [3] 1.93 µM | [4] 1.72 µM

CC(C)=CC(=O)O
inactive: all assays above

CSC(=S)NCc1c[nH]c2ccccc12
inactive: all assays above

COc1ccc(CNC(=S)NCc2ccc(OC)cc2)cc1
inactive: all assays above

CC1(C)CC[C@]2(C(=O)O)[C@H](O)C[C@]3(C)C(=CCC4[C@@]5(C)C[C@H](O)[C@H](O)[C@@](C)(CO)C5CC[C@]43C)[C@@H]2C1 (stereo not given in full)
inactive: all assays above

Cc1cc(O)c2c(c1)C(O)(C1OC(CO)C(O)C(O)C1O)c1cccc(O)c1C2=O (stereo not given)
inactive: all assays above

COc1cc2c(cc1O)[C@@H]1Cc3cc(OC)c(OC)cc3C(C2)N1C
inactive: all assays above

C=C[C@@]1(C)CCC(/C(C)=C/C=C/C(C)(C)O)C[C@@H]1C(=C)C (stereo not given in full)
inactive: all assays above

C/C=C(\C)C(=O)O[C@H]1CC(C)=C2C(=O)C=C(C)C2[C@@H]2OC(=O)[C@@](C)(OC(=O)C=C(C)C)C21 (stereo not given in full)
inactive: all assays above

Nc1nc2c(ncn2[C@@H]2O[C@H](CO)[C@@H](O)[C@@H]2O)c(=O)[nH]1
inactive: all assays above

C=C1C[C@]23CC[C@H]4C(CO)(CO)C[C@@H](O)C[C@@]4(C)[C@@H]2CC[C@H]1C3
inactive: all assays above

CN1CCCC1
inactive: all assays above

COC(=O)C=CC(=O)OC
active: [1] 6.11 µM | [2] 4.85 µM | [3] 3.06 µM | [4] 4.85 µM

C/C=C(/C)C(=O)O[C@H]1[C@@H](O)c2c(ccc3ccc(=O)oc23)OC1(C)C
inactive: all assays above

COc1cc(O)c2c(=O)c3c(O[C@H]4O[C@@H](CO)[C@H](O)[C@@H](O)[C@@H]4O)ccc(O)c3oc2c1
inactive: all assays above

C[C@@H]1CCN(C(=O)CC#N)C[C@H]1N(C)c1ncnc2[nH]ccc12
inactive: all assays above

OCCc1c[nH]c2ccccc12
inactive: all assays above
